# This is a sample that favours compounds with a hit; in the whole collection about 19% have one here.
# TDP1 cell CPT: DT40-hTDP1 cell growth loss with CPT. actives 12% (n = 420,000). chicken DT40 Tdp1-/-;hTDP1 cells + 20 nM CPT, ATP luminescence, 48 h. Potency, µM (series often up to 46.2 µM), for the others: at the highest dose activity change, negative = growth inhibition, most hits filed as inhibitors; further: potency means the concentration at half of the fitted maximal effect; nearly all actives have a fitted effect of over 55% in size
#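 Chicken DT40 Tdp1-/- cells stably complemented with human TDP1 were seeded at 400 cells/well in medium containing 20 nM camptothecin, exposed to pin-transferred compounds, and grown at 37 °C for at least 48 hr. Viability was read as ATP luminescence.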
# HT1080 IDH1KD tx: HT-1080 IDH1 knockdown cell toxicity (counter line); HT-1080 IDH1 knockdown viability, ATP luminescence, 48 h; Potency, µM (highest dose often 46.1 µM), inactives show at the top dose activity, negative = toxicity, hits mostly cytotoxic; actives 2% (n = 360,000);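 further: potency means the concentration at half of the fitted maximal effect; 0% = DMSO wells and -100% = cell-free medium wells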
#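 CellTiter-Glo luminescence after 48 h compound exposure at 37 degrees C of IDH1-knockdown HT-1080 cells in 5% FBS RPMI. %Activity scaled between DMSO wells and cell-free media wells, with curves fitted and assigned curve classes.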
# DT40 TDP1 no CPT: qHTS for Inhibitors of human tyrosyl-DNA phosphodiesterase 1 (TDP1): qHTS in cells in absence of CPT; DT40 Tdp1-/- hTDP1 cells, no CPT, ATP luminescence, 48 h; Potency, µM (top dose mostly 46.2 µM), inactives show at the highest dose activity change, negative = growth inhibition, most hits filed as inhibitors; actives 15% (n = 420,000); AID 686978, 2013; further: potency means the concentration at half of the fitted maximal effect; nearly all actives have a fitted effect of over 55% in size
#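 Cells were dispensed at 400 per well, compounds added by pin tool, plates incubated ≥48 hr at 37 °C, then CellTiter-Glo added for 30 min at room temperature before luminescence reading. Line: DT40 Tdp1-/- complemented with hTDP1; camptothecin omitted.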
# IL-1B inflam inh: inflammasome signaling inhibition, IL-1 beta readout | THP-1 LPS/ATP IL-1B secretion, AlphaLISA, 16 h; hits give low values | activity change, % at 57.5 µM | actives 4.7% (n = 360,000) | AID 743279; in the data active means activity change below about -50%; inconclusive means mostly about -30% to -49%
#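 Secreted IL-1B measured by AlphaLISA bead assay after 16 h compound exposure of THP-1 cells; compounds (final up to 57.5 uM) added 1 h before LPS (250 ng/mL) and ATP (1.25 mM) stimulation; lower signal means less secretion.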
# HT1080-NT tox: kills 2HG-producing HT-1080-NT fibrosarcoma cells | actives 1.6% (n = 360,000) | Potency, µM (top dose mostly 46.1 µM), for the others: at the top dose activity, negative = less viability, usual class: cytotoxic | HT-1080-NT fibrosarcoma viability, CellTiter-Glo ATP luminescence, 48 h;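 further: NT is the 2HG producing partner of a matched IDH1 knockdown line; potency means the concentration at half of the fitted maximal effect; 0% = DMSO-treated cells and -100% = media-only wells without cells; nearly all actives have a fitted effect of over 55% in size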
#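 Read-out is CellTiter-Glo luminescence after 10 minutes at room temperature, following 48 hours' compound treatment of HT-1080-NT cells (750 cells/well, RPMI, 5% FBS, 37 degrees C).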
# * = called active by the depositor; ? = inconclusive; . = no result given; [ ] = remark or other dose. Unless noted, the call rests on the fitted dose curve; in most records, active means well fitted curve in the direction sought with a large enough effect; inconclusive means small, poorly fitted or top-dose-only effect, or another doubt; inactive means no such curve, though single readings can be large; an effect the other way counts as inactive or inconclusive. Unless noted, on the % scale 0 is the no-effect control and ±100 the full control effect.
SMILES,TDP1 cell CPT,HT1080 IDH1KD tx,DT40 TDP1 no CPT,IL-1B inflam inh,HT1080-NT tox
Cc1nnc(SC(C)C(=O)Nc2ccc(Cl)cn2)n1Cc1ccccc1 (configuration not stated),-26%,-5%[9.24 µM],?,-60*,?
COc1ccc(-c2ccc(NS(=O)(=O)c3ccccc3Cl)cc2)nn1,21µM*,.,18µM*,.,.
C=C1C(=O)c2sccc2C(c2ccc(OC)c(OC)c2)C1COC(C)=O (configuration not stated),0.52µM*,2.3µM*,0.23µM*,-101*,2.6µM*
Cc1ccc(O)c(/C=N/NC(=O)c2[nH]ncc2Br)c1,-9%,-29%,15µM*,-10,2%
COc1cc(C(=O)OC(C)C(=O)NC2CCCCC2C)c([N+](=O)[O-])cc1OC (configuration not stated),?,-1%,?,-7,-2%
CCOC(=O)c1c(-c2ccccc2)oc2ccc(O)c(CN3CCN(C)CC3)c12,2.1µM*,?,2.3µM*,.,?
CC(/C=C1\SC(=S)N(NC(=O)c2ccc(O)cc2)C1=O)=C\c1ccccc1,-17%,4%,4%,-76*,-3%
N#C/C(=C\c1ccc(-c2ccc(F)cc2F)o1)c1nc2ccccc2[nH]1,23µM*,.,13µM*,.,.
COc1ccc(OC)c(NC(=O)CCCSc2ccccc2)c1,-13%,-11%,-16%,-6,1%
O=C(O)CCCCCN1C(=O)CSC1=S,-28%,8%,?,-19,9%
Cc1ccc(C)c(N2CCN(c3nnnn3-c3ccccc3)CC2)c1,?,?,?,29,?
CC(C)C(N)c1csc(Nc2ccccn2)n1 (configuration not stated),8%,-2%,-19%,-11,-2%
CCC(=O)Oc1ccc(C(=O)Nc2c[nH]c(=O)[nH]c2=O)cc1,-6%,3%,-17%,20,-1%
CCN1C(=O)[C@@H]2[C@@H](c3ccc(-c4cccc(Cl)c4)c(OC)c3)N3CCCC[C@@]3(C(=O)OC)[C@@H]2C1=O,?,0%,16µM*,-13,10%
COc1ccc(CNC(=O)c2ccc3c(c2)N(Cc2ccccc2C)C(=O)c2ccccc2S3=O)cc1 (configuration not stated),-18%,.,?,.,.
FC(F)(F)c1cc(CO[C@H]2CCCN[C@H]2c2ccccc2)cc(C(F)(F)F)c1,11µM*,.,13µM*,.,.
CCCCCCCN1C/C=C\C(c2ccc(OC)cc2)N(Cc2ccc(F)cc2)C(=O)[C@H]1Cc1ccccc1 (some centres not stated),?,-1%,18µM*,4,-4%
COc1ccccc1CCN1CCCC(CN(C)Cc2ccc(OCCO)cc2)C1 (configuration not stated),?,-15%,?,-23,-15%
Cn1c(O)c(C2=c3ccccc3=NC2=O)sc1=Nc1ccc(Cl)cc1,23µM*,-17%,?,16,-6%
CC1CCCC(NC(=O)C2N(CCCN3CCCC3)C(=O)C3C(C(=O)Nc4cccc(Cl)c4)C4C=CC32O4)C1C (configuration not stated),-2%,-29%,?,-57*,-22%
CC1CCCCN1C(=O)CCn1c(=O)oc2ccccc21 (configuration not stated),21%,3%,15%,-3,3%
O=C(CN1CCCCC1)Nc1ccc(NC(=O)c2ccc(Cl)cc2)cc1Cl,13µM*,-1%,26µM*,-2,-11%
COC(=O)CNC(=O)c1cc(-c2ccncc2)nc2ccc(C)cc12,-1%,1%,3%,?,2%
CCCCCC(=O)Nc1nc(C)c(-c2csc(Nc3ccccc3OC)n2)s1,23µM*,-11%,18µM*,-8,-7%
COc1cccc(C(C)(O)c2nc(-c3ccc(S(C)(=O)=O)cc3)cs2)c1 (configuration not stated),?,-29%,18µM*,-10,-17%
SMILES,TDP1 cell CPT,HT1080 IDH1KD tx,DT40 TDP1 no CPT,IL-1B inflam inh,HT1080-NT tox
Cc1ccccc1-c1cc(C(=O)NCc2ccco2)nn1CC1CC(c2cccc([N+](=O)[O-])c2)=NO1 (configuration not stated),16µM*,-7%,?,-26,-4%
Cc1ccc([N+](=O)[O-])c(OCCCN2C(=O)NC(C)(C)C2=O)c1,-9%,-2%,3%,0,-11%
NC1=C([N+](=O)[O-])C(c2ccc3c(c2)OCO3)C2=C(CCCC2=O)O1 (configuration not stated),?,10%,6%,8,-2%
O=C(NCC1COc2ccccc2O1)c1cccc(S(=O)(=O)N2CCN(c3ccccc3)CC2)c1 (configuration not stated),18µM*,-19%,21µM*,-4,-10%
COc1cc(OC)cc(C(=O)Nc2nc(CC(=O)NCc3ccc(F)cc3)cs2)c1,12µM*,?,8.2µM*,1,?
Cc1ccc(C)c(NC(=O)COC(=O)c2c(-c3ccccc3)noc2C)c1,-4%,-1%,-7%,12,-1%
COc1ccc(-c2noc(N3CCC(C(=O)NCCCN4CCCC(C)C4)CC3)n2)cc1 (configuration not stated),?,-12%,-29%,-11,-18%
CC(C)(C)c1ccc(C(=O)O/N=C(\N)c2ccccc2)cc1,?,2%,13µM*,7,1%
O=C1c2ccccc2C(=O)N1C(CO)C(O)c1ccc([N+](=O)[O-])cc1 (configuration not stated),9%,1%,8%,-2,14%
CC(C)(C)c1ccccc1OCCOCCNCc1ccccc1,16µM*,?,13µM*,-57*,-23%
Cc1ccc(CCSc2ccc(F)cc2)cn1,1%,8%,?,-16,16%
COc1ccc(CCNC(=O)C2CCN(Cc3nc(-c4ccccc4C)oc3C)CC2)cc1OC,23µM*,?,16µM*,-29,?
COc1cc2c(cc1O)CCC1C2CC[C@@]2(C)C1CC[C@@H]2O (some centres not stated),2.4µM*,.,1.9µM*,.,.
Cc1cc(C)nc(SCC(N)=O)n1,-17%,13%,?,-7,19%
O=C(Nc1ccc(N2CCOCC2)cc1)c1ccccc1SCC(=O)N1CCCC1,6%,12%,3%,17,8%
C=CC1=C(C)C2=CC3=NC(=C(CC(=O)[O-])C4=NC(=C(C)C4=C([O-])[O-])C=c4[n-]c(c(C)c4CC)=CC1=N2)C(CCC(=O)[O-])C3C.[Cu+2].[Na+].[Na+].[Na+] (configuration not stated),?,.,-28%,.,.
CC(=NNC1=NCCN1)c1cn(C2=NCCN2)nc1C,-27%,6%,-16%,-10,16%
S=C(NNc1ccnc2cc(Cl)ccc12)Nc1ccc(Cl)cc1Cl,4.6µM*,-10%,3.7µM*,-86*,?
Cc1c(-c2ccccc2)nc2ccccc2c1C(=O)OCC(=O)Nc1ncc(C(F)(F)F)cc1Cl,-1%,-13%,?,0,-7%
Cc1ccc(-c2csc(NC(=O)/C=C/c3ccco3)c2C(=O)O)cc1,-8%,-1%,-5%,3,-13%

# Screening data as filed in PubChem.
